TDP1 cell CPT = DT40-hTDP1 cell growth loss with CPT. chicken DT40 Tdp1-/-;hTDP1 cells + 20 nM CPT, ATP luminescence, 48 h. hit rate 12% among 420,000. Potency, µM (titrated, usually from 46.2 µM), for the others: at the top dose activity change, negative = growth inhibition, actives largely listed as inhibitors. AID 686979; also: nearly all actives have a fitted effect of over 55% in size
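Chicken DT40 Tdp1-/- cells stably complemented with human TDP1 were seeded at 400 cells/well in medium containing 20 nM camptothecin, exposed to pin-transferred compounds, and grown at 37 °C for at least 48 hr. Viability was read as ATP luminescence.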
KB-V1 cytotox = KB-V1 MDR subline cytotoxicity; KB-V1 MDR cells viability, CellTiter-Glo, 72 h; Potency, µM (titrated, usually from 46.1 µM), usual class: cytotoxic; hit rate 3.4% among 400,000; AID 1347076; also: nearly all actives have a fitted effect of over 60% in size
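KB-V1 cells (P-gp-expressing MDR subline of KB-3-1) in phenol-red-free DMEM with 10% FBS were exposed to library compounds over a concentration series for 72 h at 37 degrees C. Viability read by CellTiter-Glo luminescence; concentration-effect curves fitted after normalization.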
DT40 TDP1 no CPT = qHTS for Inhibitors of human tyrosyl-DNA phosphodiesterase 1 (TDP1): qHTS in cells in absence of CPT; DT40 Tdp1-/- hTDP1 cells, no CPT, ATP luminescence, 48 h; Potency, µM (series often up to 46.2 µM), inactives show top-dose activity change, negative = growth inhibition, most hits filed as inhibitors; hit rate 15% among 420,000; AID 686978, 2013; also: nearly all actives have a fitted effect of over 55% in size
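Growth kinetics read by CellTiter-Glo luminescence after ≥48 hr at 37 °C. Cells: DT40 Tdp1-/- stably carrying human TDP1, 400 per well, compound exposure in the absence of CPT (DMSO vehicle).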
HT1080 IDH1KD tx = kills HT-1080 cells with IDH1 knockdown | HT-1080 IDH1 knockdown viability, ATP luminescence, 48 h | Potency, µM (doses to about 46.1 µM), inactives show at the highest dose activity, negative = toxicity, actives largely listed as cytotoxic | hit rate 2% among 360,000 | AID 686971;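 also: 0% = DMSO wells and -100% = cell-free medium wells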
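In this qHTS, HT-1080 cells depleted of IDH1 are exposed for 48 h at 37 °C to compound titrations. Toxicity is scored from CellTiter-Glo luminescence, with DMSO as full viability and medium alone as none.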
HT1080-NT tox = kills 2HG-producing HT-1080-NT fibrosarcoma cells; HT-1080-NT fibrosarcoma viability, CellTiter-Glo ATP luminescence, 48 h; Potency, µM (titrated, usually from 46.1 µM), for inactives: at the top dose activity, negative = less viability, most hits filed as cytotoxic; hit rate 1.6% among 360,000;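 also: NT is the 2HG producing partner of a matched IDH1 knockdown line; 0% = DMSO-treated cells and -100% = media-only wells without cells; nearly all actives have a fitted effect of over 55% in size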
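750 cells/well, RPMI + 5% FBS; 2 h settle, compound pin-transfer, 48 h at 37 degrees C. CellTiter-Glo 10 min RT, luminescence. Normalized to DMSO and media-only wells.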
KB-3-1 cytotox = KB-3-1 parental cell cytotoxicity | Potency, µM (series often up to 46.1 µM), actives largely listed as cytotoxic | KB-3-1 viability, CellTiter-Glo ATP luminescence, 72 h | AID 1347075 | hit rate 1.4% among 400,000; also: nearly all actives have a fitted effect of over 60% in size
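Luminescent ATP read-out (CellTiter-Glo) measures survival of drug-naive KB-3-1 cells after 72 h compound exposure at 37 °C. Titration series was screened from lowest to highest concentration, with DMSO vehicle plates as background controls.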
The depositor's hits bear a star; i = inactive; ? = inconclusive; nt = no result given; [ ] = remark or other dose. Only some compounds are listed: those with a hit (about 19% of all), similar ones and a draw of the others. Calls follow the shape of the dose curve; as a rule, active = well fitted curve in the direction sought with a large enough effect; inconclusive = small, poorly fitted or top-dose-only effect, or another doubt; inactive = no such curve, though single readings can be large; an effect the other way counts as inactive or inconclusive. Unless noted, % is scaled to controls: 0 for no effect and ±100 for the full control effect; potency is read from the fitted curve at half-maximal effect.

SMILES | TDP1 cell CPT | KB-V1 cytotox | DT40 TDP1 no CPT | HT1080 IDH1KD tx | HT1080-NT tox | KB-3-1 cytotox
COC(=O)C1=C(c2cc3ccccc3o2)C[C@@H]2CC[C@H]1N2C(=O)N1CCCCC1 | 4.6µM* | ? | 2.3µM* | 10µM* | ? | 5.8µM*
COC(=O)c1cn(CCOc2ccccc2)c2ccccc12 | ? | ? | ? | -1%[9.24 µM] | -14% | i
CCC(C)NC(=O)CCC(=O)OC1O[C@H]2OC3(C)CC[C@H]4[C@H](C)CCC(C1C)C24OO3 (stereo partly specified) | 0.21µM* | i | 0.18µM* | 7.3µM* | 7.3µM* | 5.2µM*
COc1ccc2nc(N3CCN(C(=O)CS(=O)(=O)c4ccc(C)cc4)CC3)sc2c1 | 12µM* | nt | 13µM* | nt | nt | nt
Fc1ccc2c(c1)nnn2C1CCN(Cc2c(Cl)cccc2Cl)CC1 | 18µM* | ? | 18µM* | 0%[9.24 µM] | 1% | i
CS(=O)(=O)OCC(O)C(O)COS(C)(=O)=O (stereo unspecified) | 13µM* | nt | 11µM* | nt | nt | nt
Cc1o[nH]c(=O)c1C[C@@H](N)C(=O)O | 1% | nt | -1% | nt | nt | nt
COC(=O)C1=C(c2cccc(C#N)c2)C[C@@H]2CC[C@H]1N2C(=O)NC1CC1 | -26% | i | -11% | 9% | ? | i
CC1CCN(C(=O)Cn2c3ccccc3c3nc4n(c(=O)c32)CCCS4)CC1 | 23µM* | i | ? | -5% | -9% | i
O=S(=O)(c1cc(Cl)cc(Cl)c1)N1Cc2cc(-c3ccccc3)ccc2-n2nncc2C1 | ? | i | ? | 12% | 17% | i
CC1CC(C)CN(S(=O)(=O)c2ccc3c(c2)oc(=O)n3CC(=O)NCc2cccnc2)C1 (stereo unspecified) | ? | ? | ? | -19% | -9% | i
CN1CCN2c3ccccc3CC3(C(=O)N(C)C(=O)N(C)C3=O)C2C1 (stereo unspecified) | -1% | i | -4% | 5% | 6% | i
COc1ccc(Sc2cnn(-c3ccccc3)c(=O)c2Cl)cc1 | ? | i | ? | -29% | -4% | i
CCC1(NS(=O)(=O)c2ccc(N)cc2)C(=O)N(C)C(=O)N(C)C1=O | ? | i | ? | -22% | 5% | i
CN1CCCCC1c1cccnc1 (stereo unspecified) | -3% | nt | -2% | nt | nt | nt
C=CC[C@]1(O)CC[C@H]2[C@@H]3CCC4=CCCC[C@@H]4[C@H]3CC[C@@]21C | -29% | nt | 0% | nt | nt | nt
CCN(CC)C(=O)c1ccc(NC(=O)Cn2nc(-c3ccc(C)cc3)c3ccccc3c2=O)cc1 | 3% | i | -20% | nt | nt | ?
OC1CCC(Nc2ccn3nc(-c4cccc(OCc5ccccc5)c4)cc3n2)CC1 (stereo unspecified) | ? | i | ? | ? | ? | i
COC(=O)C1=C(c2ccccc2OCc2ccccc2)C[C@@H]2CC[C@H]1N2C(=O)NCc1ccc(N(C)C)cc1 | ? | i | ? | -17% | -15% | i
C[C@H]1CN([C@@H](C)CO)C(=O)c2cccc(NC(=O)c3ccc(-c4nccs4)cc3)c2O[C@@H]1CN(C)C(=O)Nc1cccc2ccccc12 | 26µM* | i | 15µM* | -10% | -8% | i
O=C(c1ccccc1F)c1cn(Cc2ccccc2)c2ccccc12 | ? | ? | ? | ? | 3% | i
ClCCN(CCCl)c1ccc(C=NNc2ncccn2)cc1 | 4.6µM* | i | 5.2µM* | -20% | -17% | i
COc1cc2c(cc1OC)[C@@H]1C(=O)c3ccc4oc(C(C)C)cc4c3OC1CO2 (stereo partly specified) | 0.65µM* | nt | 0.29µM* | nt | nt | nt
CCCC(=O)Nc1cc(C(=O)N2CCC3(CC2)OCCO3)ccc1S(=O)(=O)c1ccc(C)cc1 | ? | 10µM* | -14% | -2% | 4% | i
Cc1ccc(NC(=O)c2cccn(Cc3ccccc3C)c2=O)c(C)c1 | -11% | i | -23% | nt | nt | i
SMILES | TDP1 cell CPT | KB-V1 cytotox | DT40 TDP1 no CPT | HT1080 IDH1KD tx | HT1080-NT tox | KB-3-1 cytotox
CCN(CC)C(=O)c1ccc(NC(=O)COc2ccc(-c3nn(C)c(=O)c4ccccc34)cc2)cc1 | 16µM* | ? | ? | -14% | -17% | ?
CC(C)(O)C1O[C@H]2CC[C@@]3(C)[C@@](O)(CC[C@H]4Cc5c([nH]c6ccccc56)[C@@]43C)C2=CC1=O (stereo partly specified) | 21µM* | nt | 24µM* | nt | nt | nt
Cc1ccc(-n2c(=O)[nH]c3ccc(Br)cc3c2=O)cc1 | -28% | ? | -21% | nt | nt | i
C=CCOC(Cn1ccnc1)c1ccc(Cl)cc1Cl (stereo unspecified) | 30µM* | i | 9.4µM* | 1% | -4% | i
O=C(c1ccc2c(c1)OCO2)C1CCCN(Cc2c(F)cccc2Cl)C1 (stereo unspecified) | -28% | i | ? | 6% | 4% | i
S=C1NC2(CCCCC2)NC12CCCCC2 | -11% | i | -10% | -2% | 5% | i
C[C@H]1O[C@H](O[C@H]2[C@H](O)[C@@H](O)[C@@H](O)[C@H](O)[C@@H]2O)[C@@H](N)C[C@@H]1NC(=N)C(=O)O | -8% | nt | -17% | nt | nt | nt
COc1ccccc1N1CCN(Cc2ccccc2F)CC1 | -11% | i | -12% | 7% | 5% | i
Fc1ccc(C[n+]2c(-c3ccccc3)cc(-c3ccccc3)cc2-c2ccccc2)cc1 | 1.2µM* | i | 0.58µM* | 18µM* | 16µM* | 16µM*
CN(C)[C@@H]1C(=O)C(C(N)=O)=C(O)[C@@]2(O)C(=O)C3=C(O)c4c(O)cccc4[C@@](C)(O)C3C[C@@H]12 (stereo partly specified) | 18µM* | i | 8.2µM* | ? | ? | i
COc1cc(/C=N/Nc2ccc(S(N)(=O)=O)cc2)cc(OC)c1OC | ? | i | 21µM* | -6% | -11% | i
Cc1nc(N)sc1CCN | ? | nt | -7% | nt | nt | nt
Cn1cc(C(=O)NCc2ccccc2)c2ccccc21 | ? | i | -7% | -7% | -1% | i
c1cc2c(cc1[C@H]1OC[C@@H]3[C@H]1CO[C@H]3c1ccc3c(c1)OCO3)OCO2 | -45% | nt | -39% | nt | nt | nt
COC(=O)C1=C(c2c(C)noc2C)C[C@@H]2CC[C@H]1N2C(=O)NCCNC(C)=O | -3% | i | -12% | 17% | 13% | i
c1ccc2sc(C3(NCC4CC4)CCCCC3)cc2c1 | 16µM* | nt | 13µM* | nt | nt | nt

Assay outcomes (PubChem BioAssay)
